G9a inh: qHTS Assay for Inhibitors of Histone Lysine Methyltransferase G9a. G9a H3K9 monomethylation, AlphaScreen, 2 h. Potency, µM (highest dose often 102 µM), inactives show at the top dose activity, negative = inhibition, most hits filed as inhibitors. 8.8% of 350,000 active. Histone-lysine N-methyltransferase EHMT2 (Homo sapiens), Q96KQ7. AID 504332, 2011; note: % is set by controls: 0 for no effect and ±100 for the full control effect; nearly all actives have a fitted effect of over 75% in size
Target sequence (Q96KQ7 913-1193 limits assumed): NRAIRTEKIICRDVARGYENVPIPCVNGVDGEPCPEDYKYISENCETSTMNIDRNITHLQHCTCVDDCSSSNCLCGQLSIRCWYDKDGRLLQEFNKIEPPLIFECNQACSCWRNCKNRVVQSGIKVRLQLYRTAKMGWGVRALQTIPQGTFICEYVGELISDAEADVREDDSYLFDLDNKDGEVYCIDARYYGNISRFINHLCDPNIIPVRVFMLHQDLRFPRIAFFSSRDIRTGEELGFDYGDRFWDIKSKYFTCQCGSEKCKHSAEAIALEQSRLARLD
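Methyltransferase reactions run at room temperature for 2 h (20 nM enzyme, 500 nM biotin-H3K9 peptide, 20 uM SAM) after a 15 min compound preincubation; product detected by AlphaScreen beads and anti-H3K9me1 antibody.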
JMJD2A Tudor: qHTS Assay for Inhibitors of JMJD2A-Tudor Domain | Potency, µM (doses to about 114 µM), for the others: at the highest dose activity change, negative = inhibition, most hits filed as inhibitors | 4.4% of 390,000 active | AlphaScreen JMJD2A-Tudor / H3K4me3 peptide binding | Lysine-specific demethylase 4A (Homo sapiens), O75164; note: % is set by controls: 0 for no effect and ±100 for the full control effect; nearly all actives have a fitted effect of over 50% in size
Sfp inh: qHTS Assay for Inhibitors of Bacillus subtilis Sfp phosphopantetheinyl transferase (PPTase); 4'-phosphopantetheinyl transferase ffp (Bacillus subtilis), Q9F4F7; Biochemical Sfp PPTase activity, qHTS; Potency, µM, for inactives: largest response in the series, negative = inhibition, usual class: inhibitors; 3.5% of 310,000 active; AID 1490, 2009;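 note: the enzyme is Sfp with the accession as filed and its product quenches rhodamine fluorescence; 0% = enzyme reaction without inhibitor and -100% = no enzyme wells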
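Reaction rates are the 30-min fluorescence difference (ex 525, em 598 nm) in wells containing 15 nM Sfp, 5 uM rhodamine-CoA and 12.5 uM BHQ-2-YbbR at pH 7.6 with 10 mM MgCl2.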
BAZ2B inh: qHTS Assay for Inhibitors of BAZ2B. Bromodomain adjacent to zinc finger domain protein 2B (Homo sapiens), Q9UIF8. AlphaScreen BAZ2B-H3K14Ac peptide displacement. Potency, µM (series often up to 114 µM), for the others: at the highest dose activity change, negative = inhibition, usual class: inhibitors. 4.4% of 360,000 active; note: % is set by controls: 0 for no effect and ±100 for the full control effect; nearly all actives have a fitted effect of over 60% in size
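In this displacement format the biotinylated H3(5-23) peptide acetylated at Lys14 serves as ligand at 50 nM, with BAZ2B at 50 nM in PBS pH 7.4 containing 0.01% Tween-20. Donor and acceptor beads are 10 ug/mL final.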
HP1b binding inh: HTS for Inhibitors of HP1-beta Chromodomain Interactions with Methylated Histone Tails. AID 540317, 2011. Chromobox protein homolog 1 (Homo sapiens), P83916. AlphaScreen HP1-beta / biotin-H3K9me3 peptide binding. Potency, µM (highest dose often 114 µM), without a hit: at the highest dose activity change, negative = inhibition, hits mostly inhibitors. 0.56% of 390,000 active; note: nearly all actives have a fitted effect of over 70% in size
Target sequence (P83916 whole entry, looked up): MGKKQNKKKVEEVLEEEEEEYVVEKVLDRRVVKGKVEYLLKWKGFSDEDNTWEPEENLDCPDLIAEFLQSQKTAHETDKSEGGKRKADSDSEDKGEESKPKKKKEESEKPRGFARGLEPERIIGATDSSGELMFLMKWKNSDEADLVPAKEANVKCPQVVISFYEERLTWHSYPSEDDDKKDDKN
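AlphaScreen: HP1-beta (50 nM) preformed 30 min with biotin-H3(1-18)K9me3 peptide (50 nM) in PBS pH 7.4, 0.01% Tween-20. Compound added for 30 min at RT, then streptavidin donor/nickel chelate acceptor beads (10 ug/mL) for 30 min.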
PLK1 PBD inh: qHTS for Inhibitors of PLK1-PDB (polo-like kinase 1 - polo-box domain): Primary Screen. Plk1 PBD binding of FITC phosphopeptide, fluorescence polarization. Potency, µM, without a hit: max response, negative = inhibition, most hits filed as inhibitors. 2.8% of 360,000 active. AID 720504, 2013; note: series mostly up to about 57 µM; % is set by controls: 0 for no effect and ±100 for the full control effect; nearly all actives have a fitted effect of over 65% in size
Starred values were filed as active, the others as inactive; u = inconclusive; x = not tested or not shown; ! = a repeat was not active; [ ] = another dose, or the depositor's remark. In the library only some 12% were active in any assay of this set; here they are far more common. Calls come from the whole dose curve; as a rule, active = well fitted curve in the direction sought with a large enough effect; inconclusive = small, poorly fitted or top-dose-only effect, or another doubt; inactive = no such curve, though single readings can be large; an effect the other way counts as inactive or inconclusive. Potency is the fitted concentration of half-maximal effect.

SMILES | G9a inh | JMJD2A Tudor | Sfp inh | BAZ2B inh | HP1b binding inh | PLK1 PBD inh
CC(=O)Nc1ccc(C2C(=O)c3ccccc3C2=O)cc1 | 50µM* | -25% | 3% | -36% | -17% | -8%
O=C1CCC/C(=N/Nc2ccc(Cl)cc2)C1 | 4.5µM* | 45µM* | 20µM* | 45µM* | u | 30µM*
CCOC(=O)c1c(NC(=O)c2cc(CC(C)C)on2)sc(C(C)=O)c1C | 7.9µM* | 5% | -12% | -5% | 0% | u
Cc1cc(C)cc(C(=O)Nc2nnc3n2CCS3)c1 | 8%[59 µM] | -23% | x | u | 20%[57 µM] | x
Cc1cccc(OCCn2c(SCC(=O)O)nc3ccccc32)c1 | u | -8% | x | -1% | 39% | x
O=C(Nc1ccccc1OC(=O)c1ccccc1)c1ccccc1 | x | -4% | x | x | 49% | 1%
CCC(=O)N/N=C/c1ccc(-c2ccc([N+](=O)[O-])cc2)o1 | x | -6% | -7% | -4% | 0% | -1%
Fc1cc(F)cc(Nc2nc(Cl)nc(NC3CCCC3)n2)c1 | 10%[0.501 µM] | -12% | x | 6% | 92% | x
Cc1cc(C)c(C(=O)Nc2ccccc2)c(SCC(=O)Nc2ccc(Br)cc2C)n1 | 4%[59 µM] | -4% | x | 1% | 29% | x
Cc1nc(SCc2ccc(Cl)c(Cl)c2)n[nH]1 | 16% | -10% | 13% | 1% | 34% | -5%
CCOc1ccc(/C=N/Nc2nc(=O)[nH]nc2C)cc1OC | -34% | u | 25µM* | -2% | 29% | -9%
COc1ccccc1OCC(=O)Nc1cc(NC(=O)COc2ccccc2OC)cc(C(=O)O)c1 | 4% | -24% | 12% | -10% | 13% | -19%
COc1ccc(S(=O)(=O)N(CC(=O)NCC2CCCO2)C2CCCCC2)cc1OC (stereo unspecified) | 16% | -9% | 32% | 3% | 47% | -1%
CCOc1cc(/C=N/NC(=O)C(=O)NC2CC2)cc(Br)c1O | 8.9µM* | -1% | 0% | -2% | -3% | -3%
Cc1cc(C(=O)CN2C(=O)NC(C)(c3cccc(Br)c3)C2=O)c(C)n1Cc1ccco1 (stereo unspecified) | 50µM* | -31% | -3% | -3% | -16% | 4%
Cc1ccsc1C(=O)N1CCN(S(=O)(=O)c2cccc(F)c2)CC1 | 28µM* | -17% | x | 7% | -14% | -5%
CCc1ccc(NC(=O)c2sc3nc(C)c(Cl)c(C)c3c2NC(=O)c2ccccc2)cc1 | -5%[59 µM] | -24% | x | -4% | 24% | x
CN(C)c1ncnc2ccc(-c3ccc4c(c3)OCO4)cc12 | -1%[0.501 µM] | x | 11% | x | x | x
COc1ccc(CN(Cc2ccc(C(=O)O)cc2)C(=S)Nc2ccccc2Cl)cc1OC | -15% | -9% | u | -16% | 33% | -2%
Cc1ccc(/C=C/c2ccc(N(C)C)cc2)[n+](C)c1 | -48%[2.33 µM] | 25µM* | u | u | 6% | 34%
Cc1[nH]c2ccccc2c1SCC(=O)O | u | -10% | 5% | -22% | 35% | -7%
COc1ccccc1C(OC(=O)c1cccs1)C(=O)NCc1ccco1 (stereo unspecified) | 45µM* | -23% | 50µM* | u | 19% | -17%
COC(=O)C1=C2SC(C)C(=O)N2C(N)=C(C#N)C1c1ccc(OC)c(OC)c1 (stereo unspecified) | u | -29% | 35µM* | -37% | 9% | -15%
COC(=O)N1CCC2(CC1)CN(C(=O)Nc1cccc(F)c1)C2 | 12%[12.7 µM] | x | 15% | x | x | x
COC(=O)CNC(=O)/C=C/c1cc(Br)ccc1OC | -32% | -3% | 8% | -4% | 40% | -8%
SMILES | G9a inh | JMJD2A Tudor | Sfp inh | BAZ2B inh | HP1b binding inh | PLK1 PBD inh
CCN(CC)CCCNC(=O)c1ccc(N2CCCCC2)c(NS(=O)(=O)c2ccc(C)cc2)c1 | 79µM* | -19% | u | u | 40% | -7%
COc1ccc(CN(C)C(=O)c2cc(S(=O)(=O)N3CCOCC3)ccc2N2CCCC2)cc1 | -1%[59 µM] | -17% | x | 14% | 0% | -2%
COc1ccc(NC(=O)CS(=O)(=O)c2ccc(Br)cc2)cc1 | -3% | -6% | 3% | -18% | -2% | -6%
COCc1cc(C)nc(N2CCN(c3ccccc3)CC2)c1C#N | 0%[12.7 µM] | 3% | -1% | 18% | 73% | -4%
Cc1ccc(OCc2n[nH]c(=S)n2-c2ccc(Cl)cc2)cc1 | 3.2µM* | u | 6% | -38% | 12% | -29%
CCOc1ccc(Br)cc1C1C(C(=O)OC)=C(C)NC2=C1C(=O)c1ccccc12 (stereo unspecified) | u | 25µM* | x | 22µM* | u | x
Cc1cccc(C(=O)Nc2scc(-c3ccc(Br)cc3)c2C(=O)O)c1 | x | u | x | x | 1% | 30µM*
CCOC(=O)c1ccc(NC(=S)N(CCN2CCCCCC2)Cc2ccco2)cc1 | 32µM* | u | -24% | -17% | 7% | -15%
CCOc1ccc(-n2c(C)nc(O)c2N=Nc2ccccc2)cc1 | 1.4µM* | u | -3% | u | -7% | -12%
O=C(c1cc(C(F)(F)F)cc(C(F)(F)F)c1)N1CCC2(CC1)CN(c1ncccn1)C2 | 0%[12.7 µM] | x | 0% | x | x | x
CCOc1ccc(NC(=O)c2ccc(F)c(S(=O)(=O)N(CC)Cc3ccccc3)c2)cc1 | -4%[59 µM] | -14% | x | 2% | 34% | x
O=C1C(SCCO)=C(SCCO)C(=O)c2ccccc21 | 1.3µM*! | 8.9µM* | 0.28µM*! | u | u | 2.1µM*
COc1ccccc1NC(=O)Cn1nc(-c2ccc(Cl)cc2)c2ccccc2c1=O | 10µM* | 0% | u | 5% | 26% | -10%
COc1nc(=O)n(C2CCCO2)cc1C (stereo unspecified) | x | -11% | x | x | 33% | -8%
Nc1nc(Cl)nc2c1ncn2[C@@H]1O[C@H](COP(=O)(O)OP(=O)(O)OP(=O)(O)O)[C@@H](O)[C@H]1O | 27µM* | x | x | x | x | x
CC(=O)c1cccc(N=Cc2c(O)ccc3ccccc23)c1 | 1.6µM* | 71µM* | 11% | u | -10% | u
COC(=O)c1[nH]c(C)c(/C(O)=C2\C(=O)C(=O)N(CCN(C)C)C2c2ccccc2OC)c1C (stereo unspecified) | u | 45µM* | 15% | -34% | 18% | -15%
c1ccc2c(OCCCN3CCCCCC3)cccc2c1 | x | 22µM* | -7% | 56µM* | u | -21%
CCCn1c(C)cc(/C=C(\C#N)C(=O)OCC(=O)N(CC)c2c(N)n(Cc3ccccc3)c(=O)[nH]c2=O)c1C | x | -17% | x | x | 6% | -1%
COc1ccc(N2CCN(C(=O)CCCNC(=O)Cn3cnc4sc(C)c(C)c4c3=O)CC2)cc1 | 50µM* | -17% | 10% | -3% | 16% | -15%
